This note sets out measurements from PubChem BioAssay (Tox21).

Test [1] can be described thus: qHTS assay to identify small molecule agonists of the hypoxia (HIF-1) signaling pathway - cell viability counter screen (AID 1224844; calls by dose curve; also: nearly all actives have a fitted effect of over 50% in size). In short, it runs like this: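 Multiplexed with the HRE beta-lactamase assay, this viability read used CellTiter-Glo luminescence (30 min, RT) on HRE-bla ME-180 cells treated 17 hrs with compounds in 0.5% dialyzed FBS medium.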
Test [2] can be described thus: qHTS assay to identify small molecule agonists of H2AX (AID 1224845; active = well fitted activation curve with a large enough effect in the signal ratio in the repeat runs, not every such curve was filed as active; the % refers to the signal ratio). The method in brief:
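Wild-type CHO-K1 cells, plated overnight, exposed 3hr at 37C to 15 concentrations (0.76% DMSO final). Lysed, then HTRF anti-pH2AX (S139) cryptate and anti-H2AX-d2 antibodies, 24 hr room temperature; 665/620 nm emission read.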
On the technique in general: In qHTS, concentration-response curves come from the screen itself.

Test [3] in a line: qHTS assay to identify small molecule agonists of the hypoxia (HIF-1) signaling pathway (AID 1224846; active = well fitted activation curve with a large enough effect in the signal ratio in the repeat runs, not every such curve was filed as active; the % refers to the signal ratio). In short, it runs like this:
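Hypoxia-pathway activation was scored as increased beta-lactamase from an HRE-controlled reporter in ME-180 cells; plated at 2,000 cells per well with 0.5% dialyzed FBS, they were exposed 17 hrs to compounds and then given CCF4-AM.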

A short description of test [4]: qHTS assay to identify small molecule agonists of H2AX - cell viability counter screen (AID 1224847; calls by dose curve; also: top concentration of the series differs between compounds; nearly all actives have a fitted effect of over 30% in size). The method in brief: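 Cells plated first: CHO-K1, 1000 per well in 10% FBS medium, incubated overnight at 37C. Then 15-point compound titration added (final DMSO 0.76%) for 3 hr. Finally CellTiter-Glo added and luminescence read.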
A short description of test [5]: qHTS assay to identify small molecule antagonists of the estrogen related receptor (ERR) signaling pathway from Tox21 library (AID 1224848). Also: nearly all actives have a fitted effect of over 50% in size. The method in brief:
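ERR reporter cell line (from NTP) seeded 2,000 cells/well, rested 6 h at 37 C/5% CO2, then pin-dosed with compounds in DMSO. After 18 h at 37 C, ONE-Glo added; luminescence read after 30 min at room temperature.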

The nature of test [6]: qHTS assay to identify small molecule agonists of the estrogen related receptor (ERR) signaling pathway from Tox21 library (AID 1224849; calls by dose curve; also: nearly all actives have a fitted effect of over 15% in size). The settings on record: ERR reporter cell line, ONE-Glo luciferase, 18 h; at 92.4 µM (top of the series) unless noted. The method in brief: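 Six hours post-seeding at 37 C/5% CO2, ERR cells receive DMSO-solubilised compounds; after 18 h at 37 C, ONE-Glo reagent is applied and luminescence recorded.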

Test [7] can be described thus: qHTS RealTime-Glo MT Cell Viability Assay in HepG2 cells - 24 hour (AID 1224867). Also: nearly all actives have a fitted effect of over 50% in size. In short, it runs like this: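 Real-time, nonlytic viability: 600 HepG2 cells/well mixed with NanoLuc enzyme plus prosubstrate; 5 h settle, compound (DMSO) added by pintool; luminescence monitored over 40 h at 37 C.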
A short description of test [8]: qHTS RealTime-Glo MT Cell Viability Assay in HEK293 cells - 32 hour (AID 1224868). Also: nearly all actives have a fitted effect of over 50% in size. Also: potency is read from the fitted curve at half-maximal effect. In short, it runs like this: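 Cells + reagent dispensed (600 cells/well, HEK293) → 5 h at 37 C/5% CO2 → 23 nL compound in DMSO pinned → 40 h at 37 C → luminescence read at 0, 8, 16, 24, 32, 40 h.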
Test [9] can be described thus: A CellTox Green Cytotoxicity Assay to monitor cytotoxicity in HEK293 cells - 0 hour (AID 1224869). Also: nearly all actives have a fitted effect of over 50% in size. The method in brief: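 Seeding of HEK293 cells together with cytotoxicity dye preceded a 5 h incubation at 37 C/5% CO2. Test compounds in DMSO were then added and fluorescence monitored across 40 h.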
The target of test [10] is Thyrotropin receptor (Homo sapiens) (UniProt P16473). The test can be described thus: qHTS assay to identify small molecule agonists of the thyroid stimulating hormone receptor (TSHR) signaling pathway (AID 1224843; calls by dose curve; also: nearly all actives have a fitted effect of over 45% in size). In short, it runs like this: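 TSHR-HEK293 cells in agonist mode, 30 min room-temperature step, then cAMP measured by competitive HTRF (cAMP-d2 with anti-cAMP cryptate) after 1 h at room temperature. Tested at 15 concentrations in triplicate.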

Several values for one entry are separate records, joined by “and”; a condition that tells them apart may be missing. Equal entries are not always repeated. Records with an inconclusive call do not appear. The source holds several records for some structures; these can differ, active in one and inactive in another. Activity calls are given as the source filed them. Unless noted, calls follow the shape of the dose curve; as a rule, active = well fitted curve in the direction sought with a large enough effect in the repeat runs; inconclusive = weak or mixed curves; inactive = no such curve, though single readings can be large; an effect the other way counts as inactive or inconclusive.
% is scaled to controls: 0 for no effect and ±100 for the full control effect.

Thyrotropin receptor (Homo sapiens), sequence (P16473 whole entry, looked up): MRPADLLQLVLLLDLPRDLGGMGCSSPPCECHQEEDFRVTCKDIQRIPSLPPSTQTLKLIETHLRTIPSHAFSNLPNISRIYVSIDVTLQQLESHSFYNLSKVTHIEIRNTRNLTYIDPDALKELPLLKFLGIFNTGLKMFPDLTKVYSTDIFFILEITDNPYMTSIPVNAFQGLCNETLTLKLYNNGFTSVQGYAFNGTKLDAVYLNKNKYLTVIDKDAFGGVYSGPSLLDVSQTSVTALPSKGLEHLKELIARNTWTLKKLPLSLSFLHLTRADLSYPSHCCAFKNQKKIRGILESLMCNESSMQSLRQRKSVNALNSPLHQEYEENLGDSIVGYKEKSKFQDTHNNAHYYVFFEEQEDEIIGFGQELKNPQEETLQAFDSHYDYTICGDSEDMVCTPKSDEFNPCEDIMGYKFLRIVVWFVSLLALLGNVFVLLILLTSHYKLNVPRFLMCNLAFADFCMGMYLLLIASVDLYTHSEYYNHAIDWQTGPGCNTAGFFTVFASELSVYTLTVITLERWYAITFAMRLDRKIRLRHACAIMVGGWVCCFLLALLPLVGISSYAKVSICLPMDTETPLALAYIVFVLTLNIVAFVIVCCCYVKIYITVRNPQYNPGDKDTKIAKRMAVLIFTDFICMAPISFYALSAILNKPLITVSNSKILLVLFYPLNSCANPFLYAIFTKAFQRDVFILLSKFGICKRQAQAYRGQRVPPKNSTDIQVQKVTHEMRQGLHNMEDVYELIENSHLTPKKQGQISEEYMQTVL

`CCS(=O)(=O)c1ccc(OC)c(C(=O)OC)c1`: the Potency entry in [1], in test [4], in [5], in test [7], in test [8] and in test [9] was “inactive” in each case. For the same molecule, the molecule was classed as inactive in test [2] and in test [3]. In addition, in test [6], the activity change, positive = activation is 4.43% [at 42.5 µM] (inactive).

`CC(C)(C)c1ccc(O)c(O)c1`: the Potency result in test [1], in test [4] and in [9] was “inactive” each time. In addition, the Potency in test [8] is 20.2 µM (active) and 13.8 µM (active).

Regarding `O=C1OC(=O)C2CCCCC12` (centres undefined), the Potency entry in test [1], in test [4], in test [5], in test [7], in test [8] and in test [9] was “inactive” in each case. The call in test [2] and in test [3] was inactive. For the same molecule, the activity change, positive = activation in test [6] is -1.02% (inactive).

Regarding `CCSC(=O)N(CC(C)C)CC(C)C`, the Potency entry in test [1], in [4], in [5], in test [7], in test [8] and in [9] was “inactive” each time. Further, the molecule was called inactive in test [2] and in [3]. Also, in test [6], the activity change, positive = activation is 3.6% (inactive).

In the case of `CC(=O)CC(C)(C)C1CCCCC1`, the Potency result in [1], in test [4], in test [5], in test [7], in [8] and in test [9] was “inactive” throughout. For the same molecule, the outcome in [2] and in test [3] was inactive. Also, the activity change, positive = activation in test [6] was 0.591% (inactive).

In the case of `O=[N+]([O-])c1ccc(F)cc1F`, the Potency entry in [1], in test [4], in [5], in test [7], in [8] and in test [9] was “inactive” throughout. In addition, the result in test [2] and in [3] was inactive. Also, in [6], the activity change, positive = activation is 3.35% (inactive).

With `C[N+](C)(C)CCCCCC[N+](C)(C)C`, the Potency entry in [1], in test [7], in test [8] and in [9] was “inactive” throughout. In test [2], the call was inactive.

Regarding `CO[Si](CCCOCC1CO1)(OC)OC` (centres undefined), the Potency entry in test [1], in test [4], in test [7] and in [9] was “inactive” each time. The result in [2] and in test [3] was inactive.

With `CN(C(=O)c1c(O)c2ccccc2n(C)c1=O)c1ccccc1`, the Potency entry in test [1], in test [5], in test [7], in [8] and in test [9] was “inactive” throughout. Further, the molecule was classed as inactive in test [2] and in [3]. For the same molecule, the activity change, positive = activation in test [6] is 0.397% [at 42.5 µM] (inactive).

In the case of `COC(=O)c1c(Cl)c(Cl)c(C(=O)OC)c(Cl)c1Cl`, the Potency entry in test [1], in [5], in [7] and in test [9] was “inactive” each time. Also, the outcome in test [3] was inactive. In addition, the activity change, positive = activation in test [6] is 4.6% (inactive) and 15.8% (active).

Turning to `CC(=O)OCC(=O)[C@@]1(O)CC[C@H]2[C@@H]3CCC4=CC(=O)CC[C@]4(C)[C@H]3C(=O)C[C@@]21C`, the Potency entry in test [1], in test [4], in [7], in test [8] and in test [9] was “inactive” each time. Besides, the outcome in test [2] was inactive.

As for `O=C1CCCC(=O)C1`, the Potency result in test [1], in [4], in test [5], in [7] and in test [9] was “inactive” each time. The outcome in [2] and in [3] was inactive. Also, the activity change, positive = activation in [6] was -12.9% (inactive).

Regarding `CCCCOCCOCCOCc1cc2c(cc1CCC)OCO2`, the Potency result in test [1], in test [4], in test [7] and in [9] was “inactive” each time. Also, the molecule was called inactive in test [2] and in test [3].

For `CCOC(=O)CCC(C)=O`, the Potency result in test [1], in test [4], in test [5], in [7], in test [8] and in [9] was “inactive” throughout. For the same molecule, the molecule was classed as inactive in test [2] and in test [3]. Further, the activity change, positive = activation in [6] was 4.77% (inactive).

In the case of `FC(F)OC(Cl)C(F)(F)F` (centres undefined), the Potency entry in test [1], in [4], in test [5], in test [7], in test [8] and in test [9] was “inactive” each time. For the same molecule, the result in test [2] and in [3] was inactive. In test [6], the activity change, positive = activation was 8.92% (inactive).

Regarding `O=C(O)CNC(=O)c1ccc([N+](=O)[O-])cc1`, the Potency entry in test [1], in test [4], in test [5], in test [7], in test [8] and in test [9] was “inactive” throughout. Further, the molecule was called inactive in test [2] and in test [3]. For the same molecule, the activity change, positive = activation in [6] is 4.79% (inactive).

Consider `CC(=O)Nc1c(I)cc(I)c(C(=O)O)c1I`, for which the Potency entry in test [1], in test [5], in test [7], in [8] and in [9] was “inactive” each time. Moreover, the result in [2] and in test [3] was inactive. In [6], the activity change, positive = activation is 7.03% [at 42.5 µM] (inactive).

Consider `N=C(N)c1ccc2cc(OC(=O)c3ccc(N=C(N)N)cc3)ccc2c1`, for which the Potency result in test [1], in [4], in test [5], in test [7], in test [8] and in test [9] was “inactive” throughout. In addition, the result in test [2] and in test [3] was inactive. In test [6], the activity change, positive = activation is 0.274% [at 42.5 µM] (inactive).

Consider `NC(CSCC(=O)O)C(=O)O` (centres undefined), for which the Potency result in test [1], in test [4], in test [5], in [7] and in test [9] was “inactive” in each case. Besides, the molecule was classed as inactive in [2] and in test [3]. In test [6], the activity change, positive = activation was 5.41% [at 42.5 µM] (inactive).

Regarding `COCCCOCCCOC`, the Potency result in test [10], in test [4], in [5], in test [7], in [8] and in test [9] was “inactive” each time. The molecule was called inactive in test [2] and in [3].

Consider `Cc1nc2c([nH]1)c(=O)n(C)c(=O)n2Cc1ccco1`, for which the Potency entry in test [1], in test [4], in test [7], in test [8] and in test [9] was “inactive” throughout. Moreover, the molecule was called inactive in [2] and in test [3].

In the case of `CN1CCN(c2cc3c(cc2F)c(=O)c(C(=O)O)cn3-c2ccc(F)cc2)CC1`, the Potency entry in test [1], in test [5], in test [7], in test [8] and in test [9] was “inactive” in each case. The outcome in test [2] and in [3] was inactive. The activity change, positive = activation in test [6] is -10.8% [at 42.5 µM] (inactive).
